High-throughput results as filed in PubChem BioAssay.
FBPA Giardia inh = inhibitors of Giardia lamblia fructose-1,6-bisphosphate aldolase; purified Giardia FBPA; 0.71% of 290,000 active; Potency, µM (doses to about 59.6 µM), for inactives: at the top dose activity, negative = inhibition, actives largely listed as inhibitors; A8B2U2; note: potency is the fitted concentration of half-maximal effect; nearly all actives have a fitted effect of over 55% in size
Target sequence (A8B2U2 whole entry, looked up): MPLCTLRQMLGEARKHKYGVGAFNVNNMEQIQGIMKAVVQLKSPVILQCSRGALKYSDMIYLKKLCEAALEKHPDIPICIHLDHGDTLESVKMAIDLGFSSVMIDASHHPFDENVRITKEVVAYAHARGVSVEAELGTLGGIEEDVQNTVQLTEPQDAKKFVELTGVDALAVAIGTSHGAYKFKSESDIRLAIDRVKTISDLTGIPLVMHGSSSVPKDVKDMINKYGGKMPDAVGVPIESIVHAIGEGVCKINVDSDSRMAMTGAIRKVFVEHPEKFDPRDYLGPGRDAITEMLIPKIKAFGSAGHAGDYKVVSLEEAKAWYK
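Giardia FBPA (40 nM reagent) was preincubated 10 min at RT with compound (up to 57.5 uM final), then substrate plus GAPDH/TPI/NAD/arsenate coupling system with diaphorase/resazurin was added; resorufin fluorescence (525/598 nm) was read after 20 min.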
Pf growth 96h = P. falciparum growth inhibition at 96 hour, primary screen for plastid delayed-death inhibitors; AID 504834; 6.9% of 320,000 active; Potency, µM (doses to about 28.7 µM), for inactives: at the top dose activity change, negative = inhibition, most hits filed as inhibitors; P. falciparum luciferase reporter growth, 96 h; note: potency is the fitted concentration of half-maximal effect
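Parasite growth measured via integrated firefly luciferase reporter in P. falciparum. Infected erythrocytes at 2% hematocrit, 0.05% parasitemia final were treated 96 hours at 37 C under 5% CO2, and luminescence was read.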
Pf growth 48h = inhibits P. falciparum growth in the first generation, 48 h; P. falciparum luciferase growth in erythrocytes, 48 h; Potency, µM (titrated, usually from 28.7 µM), for the others: top-dose activity change, negative = inhibition, usual class: inhibitors; 5.9% of 310,000 active; AID 504832; note: potency is the fitted concentration of half-maximal effect
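Erythrocytes infected with P. falciparum carrying an integrated firefly luciferase reporter (2% hematocrit, 0.1% parasitemia final) were exposed to compounds in RPMI 1640 with 0.5% Albumax at 37 C, 5% CO2. Growth inhibition was scored as reduced luminescence.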
HCMV inh = human cytomegalovirus inhibition; HFF cells, HCMV-luciferase reporter, 72 h; active compounds read low; 4.5% of 410,000 active; AID 1259415; activity change, negative = inhibition, % at 57.5 µM; in the data active = activity change below about -60%; inconclusive = no clear call, values can overlap the other calls; inactive = above about -39%
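Two-dose cell screen: HFF monolayers treated with compounds and infected with luciferase-expressing HCMV at 1 PFU/cell, 72 h at 37C, then lysed for luciferase measurement.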
Sm TGR block = blocks Schistosoma mansoni thioredoxin glutathione reductase; 3% of 360,000 active; AID 485364; Q962Y6; purified TGR, DTNB reduction, TNB absorbance 405 nm; Potency, µM (series often up to 114 µM), for the others: top-dose activity change, negative = inhibition, actives largely listed as inhibitors; note: potency is the fitted concentration of half-maximal effect; nearly all actives have a fitted effect of over 60% in size
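Kinetic colorimetric format: TGR-catalysed, NADPH-driven DTNB reduction monitored via TNB absorbance. Enzyme dispensed at 20 nM; compound exposure 15 min at room temperature before reaction start.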
An asterisk follows results filed as active; ? = inconclusive; . = no result given. Most compounds without a hit are left out; they make up all but 14% or so of the library. Unless noted, calls come from the whole dose curve; as a rule, active = well fitted curve in the direction sought with a large enough effect; inconclusive = small, poorly fitted or top-dose-only effect, or another doubt; inactive = no such curve, though single readings can be large; an effect the other way counts as inactive or inconclusive. % is set by controls: 0 for no effect and ±100 for the full control effect.

SMILES | FBPA Giardia inh | Pf growth 96h | Pf growth 48h | HCMV inh | Sm TGR block
CCCCn1c(SCC(=O)NCc2ccccc2)nc2ccc(N3CCOCC3)cc2c1=O | ? | 29.2% | 11.7µM* | -13.3 | -9.5%
Cc1ccc(S(=O)(=O)Nc2c(C)[nH]c(=O)[nH]c2=O)cc1C | 4.2% | 2.62µM* | -1.4% | -4.9 | -16.5%
COC(=O)C1=C(c2ccc(F)cc2F)C[C@@H]2CC[C@H]1N2C(=O)NCCO | . | 36.7% | 22.5% | 0.9 | 3.2%
Cc1ccc(-c2c[n+](Cc3ccc(Cl)c(Cl)c3)c3n2CCC3)cc1 | 1.6% | 0.185µM* | 1.65µM* | -99.4* | -15.6%
Cc1ccc(-n2nc3c(=O)n(CC(=O)NC(C)C)nc(C)c3c2C)cc1 | . | . | . | 0.0 | 0.8%
COc1ccc(-c2ccc(CCC(=O)O)n2-c2cc(Cl)ccc2O)cc1 | . | . | . | 31.9 | ?
COCCNC(=S)N1CCN(Cc2ccc3c(c2)OCO3)CC1 | 5.3% | ? | -1.7% | -1.3 | 0.0%
Cc1c(OC(C)C(=O)N2C[C@H]3C[C@@H](C2)c2cccc(=O)n2C3)ccc2c3c(c(=O)oc12)CCC3 (stereo partly drawn) | -8.6% | 10.4µM* | -19.3% | 114.9 | -17.5%
O=C(N/N=C/c1ccccc1O)c1cccc(C(F)(F)F)c1 | -20.8% | ? | ? | -101.9* | 2.4%
COCCn1c(C)cc(C(=O)COC(=O)c2ccc(Cl)c(S(N)(=O)=O)c2)c1C | . | 120.0% | -65.5% | -21.2 | -1.3%
CCOC(=O)CSc1nc2ccccc2c(=O)n1Cc1ccco1 | 3.2% | 1.2% | -2.4% | 1.9 | -5.4%
O=C(COc1ccc(S(=O)(=O)N2CCOCC2)cc1)NC1CCCCC1 | . | 11.7µM* | ? | 33.0 | -0.5%
CCCc1nc2oc3c(NCCOCCO)ncnc3c2c2c1COC(C)(C)C2 | -3.4% | 3.7µM* | -1.2% | -101.7* | 6.7%
CC(=O)Nc1sc2c(c1C(c1ccccn1)N1CCN(C)CC1)CCCC2 (stereo not drawn) | -2.1% | ? | -25.1% | -26.9 | -9.1%
Cc1cc(C)n(-c2nc(SCCN(C)C)c3c4c(sc3n2)CCCC4)n1 | 10.1% | 11.7µM* | ? | -32.6 | 4.7%
Cn1c2c(c(=O)c3ccccc31)C[C@@H](O)C(C)(C)O2 | 1.2% | . | . | . | .
